{"source": "PubChem BioAssay (EPA / NIEHS)", "key": {"[1]": {"assay": "ATG_XTT_Cytotoxicity: Cytotoxicity Assessment in the Attagene TRANS-FACTORIAL HepG2 Assay (AID 2283584)", "outline": "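XTT readout of cell number in transfected HepG2 cells, 24 h post-dosing; DMSO serves as negative control and baseline, with activity taken as loss of viability signal.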"}, "[2]": {"assay": "TOX21_p53_BLA_p2_viability: Viability Assessment in the Tox21 HCT-116 p53 Agonism Beta-lactamase Assay, Phase 2 (AID 2283591);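 note: compound exposure lasted 16 h at 37 °C; actives lower the ATP signal meaning cytotoxicity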", "outline": "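Cytotoxicity readout: CellTiter-Glo ATP luminescence, 30 min at room temperature, after the beta-lactamase read. Cells were HCT116 exposed 16 h at 37C to compounds pin-transferred at 217-fold dilution from DMSO stocks.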"}, "[3]": {"assay": "TOX21_p53_BLA_p3_viability: Viability Assessment in the Tox21 HCT-116 p53 Agonism Beta-lactamase Assay, Phase 3 (AID 2283593);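 note: cells exposed to compound for 16 h before reading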", "outline": "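Cellular ATP was quantified by CellTiter-Glo luminescence, read after 30 min at room temperature. Beforehand, HCT116 cells (4000/well) received compound 5 h post-seeding, 217-fold diluted from DMSO, then incubated 16 h at 37C.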"}, "[4]": {"molecular_target": "Cellular tumor antigen p53 (Homo sapiens) (UniProt P04637)", "sequence (P04637 whole entry, looked up)": "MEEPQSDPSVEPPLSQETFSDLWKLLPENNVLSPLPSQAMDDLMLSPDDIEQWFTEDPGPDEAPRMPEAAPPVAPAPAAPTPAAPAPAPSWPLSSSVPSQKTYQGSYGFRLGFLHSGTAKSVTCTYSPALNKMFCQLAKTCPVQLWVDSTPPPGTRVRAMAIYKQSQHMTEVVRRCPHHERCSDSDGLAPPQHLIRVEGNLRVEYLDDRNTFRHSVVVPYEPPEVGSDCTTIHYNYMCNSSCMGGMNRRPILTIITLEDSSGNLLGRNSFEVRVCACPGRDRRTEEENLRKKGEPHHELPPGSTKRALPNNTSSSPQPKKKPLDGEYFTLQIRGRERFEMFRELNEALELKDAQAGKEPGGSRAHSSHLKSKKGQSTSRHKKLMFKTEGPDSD", "assay": "TOX21_p53_BLA_p3_ratio: Tox21 HCT-116 p53 Agonism Beta-lactamase Assay, Ratio, Phase 3 (AID 2283596)", "outline": "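HCT116 p53-bla cells (4000/well) given compound in DMSO (217-fold dilution) after 5 h, incubated 16 h at 37C. CCF4-AM substrate 2 h at room temperature; 460/530 nm emission ratio, gain fitted against DMSO.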"}, "[5]": {"assay": "TOX21_p53_BLA_p4_viability: Viability Assessment in the Tox21 HCT-116 p53 Agonism Beta-lactamase Assay, Phase 4 (AID 2283597);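 note: hits lower the luminescence signal meaning cytotoxicity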", "outline": "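We seeded HCT116 p53 reporter cells at 4000/well and waited 5 h. We then added compounds in DMSO at a 217-fold dilution and incubated for 16 h. Viability was read as CellTiter-Glo luminescence after 30 min at RT.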"}, "[6]": {"molecular_target": "Cellular tumor antigen p53 (Homo sapiens) (UniProt P04637)", "assay": "TOX21_p53_BLA_p2_ratio: Tox21 HCT-116 p53 Agonism Beta-lactamase Assay, Ratio, Phase 2 (AID 2283592)", "outline": "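In this cell-based reporter format, HCT116 cells were dosed with chemicals delivered from DMSO by 217-fold dilution and incubated 16 h at 37C. Emission at 460 and 530 nm after 2 h CCF4-AM loading provided the ratio, fitted upward versus DMSO.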"}}, "note": "Inconclusive results are not listed. Activity calls are given as the source filed them. Rule for the calls: active = hit-call score of the fitted dose curve at least 0.9, where 1 is the maximum; inconclusive = response in the unintended direction; inactive = score below 0.9.", "data": [{"compound": "CCCCOCCOCCOCCO", "values": [{"measurement": "outcome", "setting": "[1]", "value": "inactive"}, {"measurement": "outcome", "setting": "[2]", "value": "inactive"}, {"measurement": "outcome", "setting": "[3]", "value": "inactive"}, {"measurement": "outcome", "setting": "[4]", "value": "inactive"}, {"measurement": "outcome", "setting": "[5]", "value": "inactive"}]}, {"compound": "CCCCCCCCCO", "values": [{"measurement": "outcome", "setting": "[1]", "value": "inactive"}, {"measurement": "outcome", "setting": "[6]", "value": "inactive"}, {"measurement": "outcome", "setting": "[3]", "value": "inactive"}, {"measurement": "outcome", "setting": "[4]", "value": "inactive"}, {"measurement": "outcome", "setting": "[5]", "value": "inactive"}]}, {"compound": "CCCCCCOc1ccc(O)cc1", "values": [{"measurement": "outcome", "setting": "[1]", "value": "inactive"}, {"measurement": "AC50", "setting": "[6]", "value": "34 µM (active)"}, {"measurement": "outcome", "setting": "[3]", "value": "inactive"}, {"measurement": "AC50", "setting": "[4]", "value": "36.3 µM (active)"}, {"measurement": "AC50", "setting": "[5]", "value": "65 µM (active)"}]}, {"compound": "ClCCOCCOCCCl", "values": [{"measurement": "outcome", "setting": "[1]", "value": "inactive"}, {"measurement": "outcome", "setting": "[6]", "value": "inactive"}]}]}
